Measured values as given in ChEMBL document CHEMBL3433997, “St. Jude Leishmania screening dataset” (2016).

What follows are compounds tested against Solute carrier family 2, facilitated glucose transporter member 1 (Homo sapiens) (UniProt P11166) (assay: ST_JUDE_LEISH: Cytotoxicity at 2uM final concentration against transgenic Leishmania Mexicana promastigotes LmGLUT1 that are glucose transport deficient and complemented with the human glucose transporter GLUT1. Activity is measured by DNA content using SYBR green in vitro).
Type: functional

Chain of Solute carrier family 2, facilitated glucose transporter member 1 (Homo sapiens) (P11166 whole entry): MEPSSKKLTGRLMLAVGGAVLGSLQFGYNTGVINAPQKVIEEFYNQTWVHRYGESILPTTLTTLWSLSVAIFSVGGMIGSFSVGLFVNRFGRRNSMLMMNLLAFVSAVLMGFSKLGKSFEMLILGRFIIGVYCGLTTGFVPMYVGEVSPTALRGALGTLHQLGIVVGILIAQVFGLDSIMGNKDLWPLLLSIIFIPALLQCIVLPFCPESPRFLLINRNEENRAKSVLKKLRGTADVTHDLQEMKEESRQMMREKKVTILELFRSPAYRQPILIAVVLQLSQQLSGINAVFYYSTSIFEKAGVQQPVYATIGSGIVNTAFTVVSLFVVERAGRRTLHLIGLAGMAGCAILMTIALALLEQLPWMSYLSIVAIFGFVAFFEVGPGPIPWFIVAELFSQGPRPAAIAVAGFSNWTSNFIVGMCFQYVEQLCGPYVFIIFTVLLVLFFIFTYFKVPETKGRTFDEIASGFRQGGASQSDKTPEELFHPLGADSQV

Compound | inhibition
CC(C)CN(Cc1c(O)ccc2[nH]c(-c3ccc(F)cc3F)nc12)CC(C)C | 11.1%
COc1cccc2c(N/N=C/c3cccc([N+](=O)[O-])c3)ccnc12 | 13.4%
Cc1ccc(Nc2c3ccccc3nc3ccc(C)cc23)cc1 | 4.86%
CCCCN1Cc2c(n(CC(=O)Nc3ccccc3)c3cc(-c4ccccc4)nn3c2=O)C1=O | 1.25%
CN1CCN(CCCNCc2cccc(Nc3nccc(Nc4ccc(Oc5ccccc5)cc4)n3)c2)CC1 | 1.12%
O=C(NC(c1ccccc1)c1ccc2cccnc2c1O)c1ccccc1 (centres undefined) | 4.04%
Cc1cccc2nc(-c3ccc(-c4ccc(CN5CCN(CCC#N)CC5)cc4)cc3)[nH]c12 | 15.7%
O=C(NCCN1CCOCC1)c1ccc(CNC(=O)c2ccc(O)c(-c3ccc(Cl)c(Cl)c3)c2)cc1 | 1.82%
O=C(Cc1ccccn1)Nc1cccc(-c2cccc(-c3nc4cc(C(F)(F)F)ccc4[nH]3)c2)c1 | 0.14%
N=C(N)NN=CC(=O)Nc1ccc(C(F)(F)F)cc1 | -0.81%
COC(=O)[C@@H](NC(=O)[C@H](CC(C)C)Nc1ccc(C#N)c2ccccc12)c1ccc(O)cc1 | 1.02%
COc1ccc2nccc([C@@H](O)CN3CCC(NC(=O)C(c4cc5ccccc5o4)N4CCN(c5ccc(F)cc5)CC4)CC3)c2c1 (some centres undefined) | 2.59%
COc1ccc(Cn2c(Nc3cccc(C(F)(F)F)c3)nc3cc(C(=O)NCCN4CCCC4)ccc32)cc1Cl | 0.36%
O=C(/C=C/c1ccc(Cl)c(Cl)c1)NCCCCN1CCCN(C(=O)Nc2cc(Cl)cc(Cl)c2)CC1 | 0.48%
CCCCCn1c(Sc2ccc(C#N)c([N+](=O)[O-])c2)nnc1-c1cc(OC)cc(OC)c1 | 13%
O=C(O)c1ccc2nc(-c3ccccn3)c(-c3ccccn3)nc2c1 | -0.91%
COc1ccc(-c2cccc(CNC3CCN(CC4Cn5c(=O)ccc6ccc(F)c4c65)CC3)c2)cc1 (centres undefined) | 10.7%
CC(CN1CCN(C)CC1)C(=O)Nc1ccc(-c2ccc(-c3nc4ccccc4[nH]3)cc2)cc1 (centres undefined) | 0.19%
c1ccc(Oc2ccc(Nc3ccnc4cc(-c5ccc(CNCCN6CCOCC6)o5)ccc34)cc2)nc1 | 2.93%
CCCCCC(C)(C)NC[C@@H](O)[C@H](Cc1ccccc1)NC(=O)c1cc(NCC)cc(N2CCCC2=O)c1 | -0.4%
CCN(CCCN1CCCCC1)c1cc(C)nc(Nc2ccc(C)cc2Br)n1 | 4.17%
CC1(C)CCCN(Cc2c(O)ccc3c(O)c(-c4nc5ccccc5s4)c(=N)oc23)C1 | 4.5%
CN(C)C(CNC(=O)c1cc(-c2ccncc2)c(-c2ccc(NC(=O)Nc3cccc(Cl)c3)cc2)o1)c1ccccc1 (centres undefined) | 1.5%
Cc1[nH]c(C)c(-c2ccc(OCc3ccc(F)cc3)cc2)c(=O)c1Cl | -0.65%

The compounds below were run against Hexose transporter 1 (Plasmodium falciparum) (UniProt O97467) (assay: ST_JUDE_LEISH: Cytotoxicity at 2uM final concentration against transgenic Leishmania Mexicana promastigotes LmPfHT that are glucose transport deficient and complemented with the Plasmodium falciparum hexose transporter. Activity is measured by DNA content using SYBR green in vitro).
Type: functional

Compound | inhibition
O=C(Nc1ccccc1)N(Cc1ccccc1-c1cccc(CNCc2ccc3c(c2)OCO3)c1)C1CCN(Cc2ccccc2)CC1 | -2.6%
CCCCCCCCN1CCN(CCCCCCNc2c3ccccc3nc3ccccc23)CC1 | 28.6%
Cc1nc(-c2cccc(Nc3nccc(NCC(O)c4ccc(C(F)(F)F)cc4)n3)c2)cs1 (centres undefined) | 1.67%
COc1cc(Cc2cnc(N)nc2N)ccc1OCc1csc(-c2ccc(Cl)cc2)n1 | 11.7%
CCCC(C)Nc1nc(C)cc(NCCC(=O)Nc2ccc(OC)cc2)n1 (centres undefined) | 0.08%
CN(CCCNCc1ccc2ccccc2c1)CCCNCc1ccc2ccccc2c1 | 13.7%
N#Cc1cnc2cc(-c3cnc(CNCCN4CCOCC4)s3)ccc2c1Nc1ccc(Oc2ccccc2)cc1 | 3.38%
N#Cc1ccc2c(c1)CCN(CCC1CCC(NC(=O)c3cc4ccc(Br)cc4[nH]3)CC1)C2 (centres undefined) | 0.57%
N#Cc1ccc(NC(=O)Nc2ccc(OC(F)(F)F)cc2)cc1 | 1.59%
O=C(Nc1ccc(F)c(F)c1)c1ccc(CN2CCCN(Cc3cccc(O)c3)CC2)cc1 | 2.77%
CC(C)C1CCc2nc(N)nc(N)c2C1 (centres undefined) | 4.4%
CCCc1cc(NC2CCN(C)CC2)nc(Nc2ccc(F)cc2)n1 | 6.83%
COc1cccc(C23NC(=Nc4nc5ccccc5[nH]4)NC2(c2cccc(OC)c2)NC(=Nc2nc4ccccc4[nH]2)N3)c1 (centres undefined) | 4.74%
COc1ccc(CN2CCC2=O)c(OC)c1 | 3.17%
CC(C)N(C(=O)CSc1nc2cc(Cl)ccc2c(=O)n1Cc1ccccc1)C(C)C | 2.14%
O=C(Nc1ccc(Cl)c(C(F)(F)F)c1)c1ccc(C(=O)Nc2ccc(Cl)c(C(F)(F)F)c2)cc1 | 1.08%
CC(C)CN(Cc1c(O)ccc2[nH]c(-c3ccc(F)cc3F)nc12)CC(C)C | 10.8%
COc1cccc2c(N/N=C/c3cccc([N+](=O)[O-])c3)ccnc12 | 10.8%
Cc1ccc(Nc2c3ccccc3nc3ccc(C)cc23)cc1 | 7.1%
CCCCN1Cc2c(n(CC(=O)Nc3ccccc3)c3cc(-c4ccccc4)nn3c2=O)C1=O | 1.92%

Compound | inhibition
CN1CCN(CCCNCc2cccc(Nc3nccc(Nc4ccc(Oc5ccccc5)cc4)n3)c2)CC1 | 2.79%
O=C(NC(c1ccccc1)c1ccc2cccnc2c1O)c1ccccc1 (centres undefined) | 6.18%
Cc1cccc2nc(-c3ccc(-c4ccc(CN5CCN(CCC#N)CC5)cc4)cc3)[nH]c12 | 14.1%
O=C(NCCN1CCOCC1)c1ccc(CNC(=O)c2ccc(O)c(-c3ccc(Cl)c(Cl)c3)c2)cc1 | 2.76%
O=C(Cc1ccccn1)Nc1cccc(-c2cccc(-c3nc4cc(C(F)(F)F)ccc4[nH]3)c2)c1 | 1.02%
N=C(N)NN=CC(=O)Nc1ccc(C(F)(F)F)cc1 | -0.97%
COC(=O)[C@@H](NC(=O)[C@H](CC(C)C)Nc1ccc(C#N)c2ccccc12)c1ccc(O)cc1 | 0.76%
COc1ccc2nccc([C@@H](O)CN3CCC(NC(=O)C(c4cc5ccccc5o4)N4CCN(c5ccc(F)cc5)CC4)CC3)c2c1 (some centres undefined) | 1.79%
COc1ccc(Cn2c(Nc3cccc(C(F)(F)F)c3)nc3cc(C(=O)NCCN4CCCC4)ccc32)cc1Cl | -0.47%
O=C(/C=C/c1ccc(Cl)c(Cl)c1)NCCCCN1CCCN(C(=O)Nc2cc(Cl)cc(Cl)c2)CC1 | 0.76%
CCCCCn1c(Sc2ccc(C#N)c([N+](=O)[O-])c2)nnc1-c1cc(OC)cc(OC)c1 | 10.4%
O=C(O)c1ccc2nc(-c3ccccn3)c(-c3ccccn3)nc2c1 | -3.35%
COc1ccc(-c2cccc(CNC3CCN(CC4Cn5c(=O)ccc6ccc(F)c4c65)CC3)c2)cc1 (centres undefined) | 10%
CC(CN1CCN(C)CC1)C(=O)Nc1ccc(-c2ccc(-c3nc4ccccc4[nH]3)cc2)cc1 (centres undefined) | 3.04%
c1ccc(Oc2ccc(Nc3ccnc4cc(-c5ccc(CNCCN6CCOCC6)o5)ccc34)cc2)nc1 | 2.52%
CCCCCC(C)(C)NC[C@@H](O)[C@H](Cc1ccccc1)NC(=O)c1cc(NCC)cc(N2CCCC2=O)c1 | 0.68%
CCN(CCCN1CCCCC1)c1cc(C)nc(Nc2ccc(C)cc2Br)n1 | 4.38%
CC1(C)CCCN(Cc2c(O)ccc3c(O)c(-c4nc5ccccc5s4)c(=N)oc23)C1 | 1.38%
CN(C)C(CNC(=O)c1cc(-c2ccncc2)c(-c2ccc(NC(=O)Nc3cccc(Cl)c3)cc2)o1)c1ccccc1 (centres undefined) | 2.82%
Cc1[nH]c(C)c(-c2ccc(OCc3ccc(F)cc3)cc2)c(=O)c1Cl | -0.27%
